Data on 40 compounds can be found in PubChem BioAssay (NCI).

The panel holds about 79,000 compounds, 15% with a hit somewhere; the sample as a whole holds those more often. Values without a mark were called inactive. No stated cut-off is given here; in the data, active means growth inhibition above about 70%; inactive means the rest.

The nature of the first experiment: NCI Yeast Anticancer Drug Screen. Data for the sgs1 mgt1 strain (AID 161).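 Further: 0% = growth of cultures given vehicle only.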 To be noted: S. cerevisiae sgs1 mgt1 strain, at 50.0 µM, stronger effect = higher value. Summed up:
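Test agents were incubated with a DNA-repair-mutant yeast strain. Growth was then read and compared against vehicle-treated controls.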
For `CN(C)c1ccc(C=O)cc1[N+](=O)[O-]`, the growth inhibition is -10.8%.

With `Nc1nc2c(c(-c3cccc(Cl)c3)n1)COC/C2=C\c1cccc(Cl)c1`, the growth inhibition was 25.2%.

Take `Cc1cccc(CSc2nc(N)nc3ncn(C4CC(O)C(CO)O4)c23)n1` (stereo not given): the growth inhibition is 10.7%.

As to `O=C(O)COc1ccccc1-c1ccccc1`, the growth inhibition is -10.6%.

On to `Cc1nc(N)nc(-c2ccccc2)c1N=Nc1ccccc1Br`, for which the growth inhibition is 4.4%.

Turning to `CC(C)(C)C1CCC2c3c([nH]c4ccccc34)C3C(=O)N(c4ccc(C#N)cc4)C(=O)C3C2C1` (stereo not given), the growth inhibition is 54.9%.

In the case of `ClCC#CCCl`, the growth inhibition was 16.9%.

On to `O=C(N/N=C/c1ccc(Cl)cc1Cl)C(O)(c1ccccc1)c1ccccc1`, for which the growth inhibition is 10.2%.

As for `CCCCNCC(=O)O[C@]1(CC)C(=O)OCc2c1cc1n(c2=O)Cc2cc3ccccc3nc2-1`, the growth inhibition was 49.5%.

`O=C(CN1C(=O)c2ccccc2C1=O)NCC(=O)N(C(=O)NC1CCCCC1)C1CCCCC1`: the growth inhibition was 27.9%.

With `O=C(O)c1ccc(F)c([N+](=O)[O-])c1`, the growth inhibition is 17.4%.

As to `O=C(NC1CCCCC1C1CCCCC1)c1ccc(Cl)cc1` (stereo not given), the growth inhibition is -1.3%.

As for `COc1ccc(C(=O)/C=C/c2cc(C(C)(C)C)c(O)c(C(C)(C)C)c2)cc1`, the growth inhibition was 14.6%.

Take `CC1(C)CCC2(C(=O)OC3OC(CO)C(O)C(O)C3O)CCC3(CO)C(=CCC4C5(C)CC(O)C(O)C(C)(C(=O)OC6OC(CO)C(O)C(O)C6O)C5CCC43C)C2C1` (stereo not given): the growth inhibition is 17.6%.

`CCCCCCCCCCCC(=O)OC(COC(N)=O)COc1ccc(Cl)cc1` (stereo not given): the growth inhibition was -18.9%.

Turning to `CC[P+](C)(Cc1ccccc1)c1ccccc1` (stereo not given), the growth inhibition is 22.1%.

In the case of `O=[N+]([O-])c1cccnc1Sc1nc2ccccc2[nH]1`, the growth inhibition was 25.5%.

`Clc1ccc(/C=C2/c3ccccc3-c3nc4ccccc4cc32)cc1`: the growth inhibition is 23.8%.

For the compound `O=C(Cl)c1cc(I)c(I)c(I)c1`, the growth inhibition is 54.3%.

Take `COc1ccc2c(C(=O)O)cc3c4ccccc4ncc3c2c1`: the growth inhibition was -6.75%.

Turning to `CC(=O)CC(=O)Nc1ccc(Cl)cc1`, the growth inhibition was 12.2%.

As to `NC(CSC(=O)c1ccccc1)C(=O)O` (stereo not given), the growth inhibition is -19.8%.

Consider `CCN(CC)C(=O)Cc1c(C(=O)N(CC)CC)c(=O)nc2sccn12`, for which the growth inhibition was -30.8%.

Turning to `CC(=O)Nc1c([N+](=O)[O-])cc(C2CCCCC2)cc1[N+](=O)[O-]`, the growth inhibition was 4.25%.

As to `CCN(CC)CCn1cnc(C#N)c1N`, the growth inhibition was -1.35%.

For the compound `Nn1c(-c2ccccc2)n[nH]c1=O`, the growth inhibition was 16.5%.

Regarding `CCc1ccc(NC(=S)NC(=O)C(C)Oc2ccccc2)cc1` (stereo not given), the growth inhibition was 54.7%.

As for `Cc1ccc(Cc2cc(=O)[nH]c(=O)[nH]2)cc1`, the growth inhibition was -13.2%.

`N#Cc1cc2c(n(C3OC(CO)C(O)C(O)C3O)c1=S)CCCCCC2` (stereo not given): the growth inhibition was 17.8%.

As for `O=c1c(-c2c(-c3ccccc3)oc3ccc(Cl)cc3c2=O)c(-c2ccccc2)oc2ccc(Cl)cc12`, the growth inhibition is 5.3%.

`N#CC(c1ccccc1)N(CCc1ccccc1)C(=O)c1ccccc1` (stereo not given): the growth inhibition was -23.4%.

With `Nc1[nH]c(=O)ncc1[N+](=O)[O-]`, the growth inhibition is 5.9%.

For the compound `Cc1nc2c(N3CCCCC3)ncnc2o1`, the growth inhibition is -6.15%.

Regarding `CCC1CN2CCc3cc(OC)c(OC)cc3C2CC1CCCl` (stereo not given), the growth inhibition was -4.5%.

For `COC(=O)C1(C)CCCC2(C)C1CCC1(O)C2CC2OC2(C(C)C)C1O` (stereo not given), the growth inhibition was -0.9%.

In the case of `N#C/C(=C\c1ccccc1)c1ccc(F)cc1F`, the growth inhibition is 6.15%.

Consider `Cc1cc(=O)[nH]c(NN2C(Cl)C(=O)C2c2c(O)ccc3ccccc23)n1` (stereo not given), for which the growth inhibition was -0.75%.

Take `CC1=NN(c2cc(S(=O)(=O)O)ccc2Cl)C(=O)C1N=Nc1ccccc1` (stereo not given): the growth inhibition is -30.1%.

With `CC(C(=O)O)C(C)C(=O)O` (stereo not given), the growth inhibition is 9.8%.

In the case of `CCN(CC)C(=O)c1ccncc1C(=O)c1ccncc1`, the growth inhibition is -8.4%.

A short description of another experiment: NCI Yeast Anticancer Drug Screen. Data for the cln2 rad14 strain (AID 165).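 Further: 0% = growth equal to vehicle treated cultures.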 The conditions noted are these: S. cerevisiae cln2 rad14 strain, at 50.0 µM, stronger effect = higher value. The procedure, abridged: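 The screen exposed genetically defined yeast (cln2 rad14) to test compounds and scored growth inhibition relative to vehicle-treated controls.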
For the compound `CN(C)c1ccc(C=O)cc1[N+](=O)[O-]`, the growth inhibition is -31.8%.

On to `Nc1nc2c(c(-c3cccc(Cl)c3)n1)COC/C2=C\c1cccc(Cl)c1`, for which the growth inhibition was 20.2%.

As to `Cc1cccc(CSc2nc(N)nc3ncn(C4CC(O)C(CO)O4)c23)n1` (stereo not given), the growth inhibition is -48.2%.

Regarding `O=C(O)COc1ccccc1-c1ccccc1`, the growth inhibition was -48.5%.

As to `Cc1nc(N)nc(-c2ccccc2)c1N=Nc1ccccc1Br`, the growth inhibition was -6.95%.

In the case of `CC(C)(C)C1CCC2c3c([nH]c4ccccc34)C3C(=O)N(c4ccc(C#N)cc4)C(=O)C3C2C1` (stereo not given), the growth inhibition is 16.9%.

For the compound `ClCC#CCCl`, the growth inhibition is 4.3%.

On to `O=C(N/N=C/c1ccc(Cl)cc1Cl)C(O)(c1ccccc1)c1ccccc1`, for which the growth inhibition was 22.9%.

For the compound `CCCCNCC(=O)O[C@]1(CC)C(=O)OCc2c1cc1n(c2=O)Cc2cc3ccccc3nc2-1`, the growth inhibition is 28.8%.

On to `O=C(CN1C(=O)c2ccccc2C1=O)NCC(=O)N(C(=O)NC1CCCCC1)C1CCCCC1`, for which the growth inhibition was 11.8%.

On to `O=C(O)c1ccc(F)c([N+](=O)[O-])c1`, for which the growth inhibition is -22.6%.

Take `O=C(NC1CCCCC1C1CCCCC1)c1ccc(Cl)cc1` (stereo not given): the growth inhibition was -10.9%.

With `COc1ccc(C(=O)/C=C/c2cc(C(C)(C)C)c(O)c(C(C)(C)C)c2)cc1`, the growth inhibition is 25.4%.

On to `CC1(C)CCC2(C(=O)OC3OC(CO)C(O)C(O)C3O)CCC3(CO)C(=CCC4C5(C)CC(O)C(O)C(C)(C(=O)OC6OC(CO)C(O)C(O)C6O)C5CCC43C)C2C1` (stereo not given), for which the growth inhibition is 23.2%.

As for `CCCCCCCCCCCC(=O)OC(COC(N)=O)COc1ccc(Cl)cc1` (stereo not given), the growth inhibition was 0.3%.

For `CC[P+](C)(Cc1ccccc1)c1ccccc1` (stereo not given), the growth inhibition was -3.25%.

Turning to `O=[N+]([O-])c1cccnc1Sc1nc2ccccc2[nH]1`, the growth inhibition is -20.5%.

In the case of `Clc1ccc(/C=C2/c3ccccc3-c3nc4ccccc4cc32)cc1`, the growth inhibition is -24.9%.

`O=C(Cl)c1cc(I)c(I)c(I)c1`: the growth inhibition was 37.2%.

On to `COc1ccc2c(C(=O)O)cc3c4ccccc4ncc3c2c1`, for which the growth inhibition is 26.9%.

As to `CC(=O)CC(=O)Nc1ccc(Cl)cc1`, the growth inhibition is 3.85%.

`NC(CSC(=O)c1ccccc1)C(=O)O` (stereo not given): the growth inhibition was -2.55%.

With `CCN(CC)C(=O)Cc1c(C(=O)N(CC)CC)c(=O)nc2sccn12`, the growth inhibition is -23.3%.

Regarding `CC(=O)Nc1c([N+](=O)[O-])cc(C2CCCCC2)cc1[N+](=O)[O-]`, the growth inhibition is -34.5%.

In the case of `CCN(CC)CCn1cnc(C#N)c1N`, the growth inhibition was -27.6%.

`Nn1c(-c2ccccc2)n[nH]c1=O`: the growth inhibition was 25.9%.

`CCc1ccc(NC(=S)NC(=O)C(C)Oc2ccccc2)cc1` (stereo not given): the growth inhibition is 15.1%.

For `Cc1ccc(Cc2cc(=O)[nH]c(=O)[nH]2)cc1`, the growth inhibition is -76.5%.

For `N#Cc1cc2c(n(C3OC(CO)C(O)C(O)C3O)c1=S)CCCCCC2` (stereo not given), the growth inhibition is 10.4%.

As for `O=c1c(-c2c(-c3ccccc3)oc3ccc(Cl)cc3c2=O)c(-c2ccccc2)oc2ccc(Cl)cc12`, the growth inhibition is 7.25%.

Turning to `N#CC(c1ccccc1)N(CCc1ccccc1)C(=O)c1ccccc1` (stereo not given), the growth inhibition was -18.7%.

With `Nc1[nH]c(=O)ncc1[N+](=O)[O-]`, the growth inhibition was -25.4%.

With `Cc1nc2c(N3CCCCC3)ncnc2o1`, the growth inhibition is -28.7%.

`CCC1CN2CCc3cc(OC)c(OC)cc3C2CC1CCCl` (stereo not given): the growth inhibition was -9.7%.

With `COC(=O)C1(C)CCCC2(C)C1CCC1(O)C2CC2OC2(C(C)C)C1O` (stereo not given), the growth inhibition is -31.4%.

Take `N#C/C(=C\c1ccccc1)c1ccc(F)cc1F`: the growth inhibition was 6.55%.

In the case of `Cc1cc(=O)[nH]c(NN2C(Cl)C(=O)C2c2c(O)ccc3ccccc23)n1` (stereo not given), the growth inhibition was 13.3%.

Regarding `CC1=NN(c2cc(S(=O)(=O)O)ccc2Cl)C(=O)C1N=Nc1ccccc1` (stereo not given), the growth inhibition was 12.3%.

On to `CC(C(=O)O)C(C)C(=O)O` (stereo not given), for which the growth inhibition was 6.45%.

Take `CCN(CC)C(=O)c1ccncc1C(=O)c1ccncc1`: the growth inhibition is -14.3%.
